Rab9 prom act = Rab9 promoter activation. Huh7 Rab9 promoter-luciferase reporter, luminescence, 24 h. Potency, µM (series often up to 9.22 µM), for the others: top-dose activation, negative = inhibition, most hits filed as activators. hit rate 2.8% among 320,000. AID 485297; further: % of control where 0% means no effect; nearly all actives have a fitted effect of over 60% in size
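Huh7 cells stably carrying a Rab9 promoter-luciferase reporter, 1500 cells per well in OP-MEM I with 10% FBS, treated with compound 24 hours at 37C. Luciferase activity read by luminescence after 10 minutes with Amplite reagent.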
ELG1 repair inh = blocks ELG1-dependent DNA repair in HEK293T cells. HEK293T ELG1-luciferase reporter, luminescence, 16 h; DNA damage induced by 5-fluorouridine. Potency, µM (doses to about 46.1 µM), inactives show top-dose activity change, negative = inhibition, actives largely listed as inhibitors. hit rate 2.3% among 330,000. AID 504467; further: on the % scale 0 is the no-effect control and ±100 the full control effect; nearly all actives have a fitted effect of over 55% in size
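Reporter activity after DNA damage by 5-fluorouridine is monitored. Compound-treated cells incubate 16 hr at 37 °C, then ONE-Glo is added for 30 min before luminescence reading.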
ELG1 genotoxic = induces genotoxicity in HEK293T cells with luciferase-tagged ELG1 | HEK293T ELG1-luciferase reporter, luminescence, 16 h | hit rate 1.3% among 330,000 | Potency, µM (titrated, usually from 46 µM), without a hit: at the top dose activity change, positive = activation, most hits filed as activators | AID 504466; further: % of control where 0% means no effect; nearly all actives have a fitted effect of over 60% in size
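After overnight (16 hr) compound treatment at 37 °C, ELG1-luciferase HEK293T cells were lysed with ONE-Glo; luminescence quantified 30 min later at room temperature.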
FLuc counter = inhibits or activates purified firefly luciferase, miR-21 counter-screen; hit rate 6.9% among 360,000; purified FLuc, Km substrates, luminescence inhibition; P08659; Potency, µM (highest dose often 57.5 µM), inactives show at the top dose activity change, negative = inhibition, most hits filed as inhibitors;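 further: plate controls were vehicle for no effect and reference inhibitor for full effect; nearly all actives have a fitted effect of over 55% in size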
Target sequence (P08659 whole entry, looked up): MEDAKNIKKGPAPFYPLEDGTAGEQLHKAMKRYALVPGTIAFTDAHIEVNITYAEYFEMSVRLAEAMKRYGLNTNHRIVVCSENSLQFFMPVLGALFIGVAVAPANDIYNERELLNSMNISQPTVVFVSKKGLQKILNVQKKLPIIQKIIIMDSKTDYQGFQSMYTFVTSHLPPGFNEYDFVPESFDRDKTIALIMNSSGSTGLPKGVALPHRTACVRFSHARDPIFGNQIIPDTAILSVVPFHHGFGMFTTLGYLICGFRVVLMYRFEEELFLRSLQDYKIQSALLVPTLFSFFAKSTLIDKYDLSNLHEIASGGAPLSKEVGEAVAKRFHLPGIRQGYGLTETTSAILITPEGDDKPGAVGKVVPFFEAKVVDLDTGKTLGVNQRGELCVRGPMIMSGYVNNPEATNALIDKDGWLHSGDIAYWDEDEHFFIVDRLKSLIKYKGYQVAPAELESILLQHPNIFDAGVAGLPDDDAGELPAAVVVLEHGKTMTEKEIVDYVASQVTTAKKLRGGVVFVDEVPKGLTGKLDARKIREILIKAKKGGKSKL
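Purified P. pyralis luciferase (10nM final) with 10uM D-luciferin and 10uM ATP (Km levels) in 50mM Tris acetate pH 7.5, 10mM Mg acetate, 0.01% Tween-20, 0.05% BSA; qHTS 6-point titration, ~60 µM downward; luminescence read.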
NPC1 prom act = NPC1 promoter activation; Huh7 NPC1 promoter luciferase reporter, 24 h; Potency, µM (series often up to 9.22 µM), for inactives: at the top dose activation, usual class: activators; hit rate 2.4% among 320,000; further: % of control where 0% means no effect; nearly all actives have a fitted effect of over 60% in size
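NPC1 promoter–luciferase Huh7 cells; 24 h compound; luminescence.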
SMN2 splice up = SMN2 splice variant enhancement. HEK293 SMN2-luciferase splicing reporter, luminescence, 30-36 h. Potency, µM (titrated, usually from 46.1 µM), inactives show top-dose activity change, positive = activation, hits mostly activators. hit rate 2.8% among 210,000; further: % of control where 0% means no effect; nearly all actives have a fitted effect of over 55% in size
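qHTS luciferase splicing reporter: luminescence rises when SMN2 exon 7 is included in transfected HEK293 cells. Compound exposure lasted 30-36 h at 37C, with 4.5 mM final sodium butyrate as control, followed by a ONE-Glo read.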
* = called active by the depositor; ? = inconclusive; / = no result shown; [ ] = remark or other dose. The list is not random: actives were taken first. Their share in the collection is about 9.3%. The call rests on the fitted dose curve; in most records, active means well fitted curve in the direction sought with a large enough effect; inconclusive means small, poorly fitted or top-dose-only effect, or another doubt; inactive means no such curve, though single readings can be large; an effect the other way counts as inactive or inconclusive. Potency means the concentration at half of the fitted maximal effect.

SMILES	Rab9 prom act	ELG1 repair inh	ELG1 genotoxic	FLuc counter	NPC1 prom act	SMN2 splice up
N=c1ccn(Cc2ccc(Cl)cc2)cc1	-53%	5.2µM*	2%	-1%	-40%	-40%
CC(C)N1CC(O)=C(c2nc3ccccc3[nH]2)C1=N	?	?	?	19µM*	16%	9%
Cc1c(C(=O)N(C)c2ccccc2)sc2nc(-c3ccc(F)cc3)cn12	/	/	/	17µM*	/	/
O=C(OCC(=O)N1CCCc2ccccc21)c1ccccc1[N+](=O)[O-]	?	?	?	15µM*	?	/
N#C/C(=C\c1cccs1)C(=O)c1ccccc1Cl	-6%	?	-10%	21µM*	2%	/
O=S(=O)(c1ccc2c(c1)OCCO2)N1CCN(S(=O)(=O)c2ccc3c(c2)OCCO3)CC1	0.4µM*	/	/	0.6µM*	0.35µM*	/
O=C(N/N=C/c1cn(-c2ccccc2)nc1-c1cc2ccccc2o1)c1cccnc1	?	?	?	2.1µM*	?	4µM*
Cc1ccc(NC(=O)Nc2cccc(Cl)c2)c(C(=O)O)c1	-5%	3%	8%	12µM*	18%	-7%
CC1(OC(=O)C2CCCC2)C(=O)C=C2C=C(c3ccsc3)N(Cc3ccccc3)C=C2C1=O (centres undefined)	-2%	1%	-3%	-2%	1%	-27%[9.22 µM]
Cc1ccc2nc(CSc3nnc(Nc4ccccc4C)s3)cc(=O)n2c1	-2%	26µM*	-7%	2%	1%	-26%
CCCc1ccc(-c2cc(C(=O)N/N=C/c3ccc([N+](=O)[O-])o3)c3ccccc3n2)cc1	?	?	?	0.15µM*	9%	4%
N/C(=N\OC(=O)Cc1ccccc1[N+](=O)[O-])c1cccc(Br)c1	1%	19%	3%	?	-2%	/
Cc1ccc(-c2cc(C(=O)N/N=C/C=C/c3ccccc3)n[nH]2)s1	-2%	-28%	-2%	9.5µM*	-3%	-30%
COc1ccc(/C=C\C(=O)c2c(O)ccc3c(C)cc(=O)oc23)cc1	-10%	-15%	-9%	-18%	1%	-3%
Cc1cc(NCCCN)nc(-c2ccccc2O)n1	13%	24%	29%	1%	0%	69%
Cc1cc(C(=O)Nc2cccc([N+](=O)[O-])c2C)cs1	13%	?	10%	-16%	8%	/
COc1ccccc1N1CCN(C(=O)c2ccc3nc(-c4ccco4)c(-c4ccco4)nc3c2)CC1	-4%	7.3µM*	-13%	-15%	-2%	-63%
Cc1ccc(S(=O)(=O)/N=C2\C=C(Nc3cccc(C(=O)O)c3)C(=O)c3ccccc32)cc1	?	23µM*	-34%	?	-7%	/
O=C(OCC(=O)N1CCOCC1)c1ccc2ccccc2c1O	4µM*	?	?	17µM*	3.2µM*	/
CCOc1ccc(C(=S)N2CCCC2)cc1OC	-5%	10%	-1%	4%	-3%	-15%
CCOc1ccccc1NC(=O)Cc1c(F)cccc1Cl	-1%	15%	0%	0%	-4%	-6%
CCN(CC)S(=O)(=O)c1ccc(-c2nnc(SCC(=O)Nc3nc(C)cs3)o2)cc1	-13%	-16%	-5%	-2%	5%	6%
COC(=O)c1sc(-c2ccc(Cl)cc2)cc1NC(=O)/C=C/C(=O)O	-6%	-23%	2%	9.5µM*	0%	/
CC(=O)c1ccc(NC(=O)c2cn(-c3ccccc3)nc2-c2ccncc2)cc1	-5%	27%	-1%	-1%	-4%	14%
Cc1cccc(N(CC(=O)Nc2ccccc2C(F)(F)F)S(=O)(=O)c2ccccc2)c1C	/	/	/	-9%	/	-18%
COc1cc(NC(=O)COc2cc(O)c3c(c2)OC(C)(C)CC3=O)cc(OC)c1OC	-41%	10µM*	-14%	?	-31%	/
Fc1ccc(CSc2nsc(SCc3ccc(F)cc3)n2)cc1	-5%	7%	-3%	-1%	2%	-5%
COC(/C=C/Nc1ccc(OC)cc1)=C(C#N)C#N	-24%	?	0%	-1%	-6%	13%
